Data taken from PubChem BioAssay (Tox21).
Several values for one entry are separate records, joined by “and”; a condition that tells them apart may be missing. Equal values may be shown once. Inconclusive results are not listed. Activity calls are given as the source filed them. Unless noted, the call rests on the fitted dose curve; in most records, active means well fitted curve in the direction sought with a large enough effect in the repeat runs; inconclusive means weak or mixed curves; inactive means no such curve, though single readings can be large; an effect the other way counts as inactive or inconclusive.

Experiments:
[1] = Caspase-3/7 induction in HepG2 cells by small molecules, qHTS assay (AID 1346978); further: nearly all actives have a fitted effect of over 15% in size
Outline: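 Wild-type HepG2 cells (2,000/well) were settled 5 h at 37 C, 5% CO2, then exposed to compounds in DMSO for 17 h. Caspase-3/7 activity was read by luminescence 30 min after adding Caspase-Glo 3/7 reagent at room temperature.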

[2] = Caspase-3/7 induction in CHO-K1 cells by small molecules, qHTS cell viability counter screen (AID 1346979); further: nearly all actives have a fitted effect of over 35% in size
Outline: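 To flag cytotoxic compounds, treated CHO-K1 wild-type cells were given CellTiter-Fluor at 16hr and read fluorescently after 1hr at 37C; the caspase-3/7 luminescence was measured in these same wells.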

[3] = Caspase-3/7 induction in CHO-K1 cells by small molecules, qHTS assay (AID 1346980); further: nearly all actives have a fitted effect of over 15% in size
Outline: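 Wild-type cells were seeded at 1,500 per well and settled 5 hr at 37 C, 5% CO2, then exposed to DMSO-dissolved compounds for 17 hr. Caspase-Glo 3/7 reagent was added, and luminescence was read after 30min at room temperature.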

[4] = target: Nuclear receptor subfamily 1 group I member 2 (Homo sapiens) (UniProt O75469); assay: Human pregnane X receptor (PXR) small molecule agonists, qHTS assay (AID 1346982); further: nearly all actives have a fitted effect of over 35% in size
Outline: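 We seeded PXR-Luc HepG2 cells in assay medium containing 5% charcoal-stripped FBS, added compounds 5 hr later, incubated 24 hr, and read luminescence with ONE-Glo reagent.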

[5] = target: Acetylcholinesterase (Homo sapiens) (UniProt P22303); assay: Acetylcholinesterase (AChE) small molecule antagonists: colormetric cell-based qHTS assay (AID 1347395; calls by dose curve; further: nearly all actives have a fitted effect of over 30% in size)
Outline: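 Neuroblastoma line SH-SY5Y supplied the enzyme; cells were preincubated with compound for 30 min at 37 C and 5% CO2. Acetylthiocholine with DTNB was then added for 90 min at 37 C, and thiocholine was measured by colour.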

[6] = target: Acetylcholinesterase (Homo sapiens) (UniProt P22303); assay: Acetylcholinesterase (AChE) small molecule antagonists: enzyme-based qHTS assay (AID 1347397; calls by dose curve; further: nearly all actives have a fitted effect of over 55% in size); settings: Potency: AChE enzyme activity inhibition
Outline: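 Recombinant human AChE, dispensed at 50 mU/mL, was preincubated with Tox21 10K compounds or DMSO vehicle for 30 min at room temperature. DTNB plus acetylthiocholine was then added, and thiocholine was measured colorimetrically after a further 10 min.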

Measured: Potency
Potency means the concentration at half of the fitted maximal effect.

Acetylcholinesterase (Homo sapiens), sequence (P22303 whole entry, looked up): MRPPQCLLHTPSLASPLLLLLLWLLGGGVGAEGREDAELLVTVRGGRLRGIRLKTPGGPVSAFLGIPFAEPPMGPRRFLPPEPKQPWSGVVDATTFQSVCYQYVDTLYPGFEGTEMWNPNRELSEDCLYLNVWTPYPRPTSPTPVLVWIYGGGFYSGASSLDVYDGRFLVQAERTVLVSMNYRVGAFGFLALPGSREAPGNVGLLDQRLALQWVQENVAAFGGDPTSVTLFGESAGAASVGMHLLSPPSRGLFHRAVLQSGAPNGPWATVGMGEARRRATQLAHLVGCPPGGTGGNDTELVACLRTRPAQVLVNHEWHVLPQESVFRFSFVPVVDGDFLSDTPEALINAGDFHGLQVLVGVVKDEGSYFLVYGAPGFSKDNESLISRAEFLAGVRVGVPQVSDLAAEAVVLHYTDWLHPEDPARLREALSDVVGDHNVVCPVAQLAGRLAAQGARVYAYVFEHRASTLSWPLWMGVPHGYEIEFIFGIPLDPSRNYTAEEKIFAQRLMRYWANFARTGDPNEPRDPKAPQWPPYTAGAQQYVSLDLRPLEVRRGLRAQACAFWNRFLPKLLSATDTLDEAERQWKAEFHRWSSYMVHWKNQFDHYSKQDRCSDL
Nuclear receptor subfamily 1 group I member 2 (Homo sapiens), sequence (O75469 whole entry, looked up): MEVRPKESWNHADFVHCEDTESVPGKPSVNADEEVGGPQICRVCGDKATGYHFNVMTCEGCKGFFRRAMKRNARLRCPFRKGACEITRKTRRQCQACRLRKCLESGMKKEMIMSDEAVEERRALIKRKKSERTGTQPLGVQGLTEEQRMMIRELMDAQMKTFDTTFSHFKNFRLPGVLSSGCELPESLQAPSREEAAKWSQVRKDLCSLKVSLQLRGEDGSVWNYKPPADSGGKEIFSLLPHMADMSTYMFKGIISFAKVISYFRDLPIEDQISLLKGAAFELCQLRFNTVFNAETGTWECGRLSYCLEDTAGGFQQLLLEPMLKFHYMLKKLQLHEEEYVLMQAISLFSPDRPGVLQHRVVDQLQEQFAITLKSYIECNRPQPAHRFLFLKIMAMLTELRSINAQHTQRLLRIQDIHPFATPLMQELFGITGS

[CH3][Hg][Cl]
inactive: [1] | [3] | [4] | [5] | [6]
active: [2] 7.67 µM

Nc1ccc(Cl)cc1C(=O)c1ccccc1
active: [2] 61.1 µM | [4] 61.1 µM
inactive: [1] | [3] | [5] | [6]

CCOCn1c(-c2ccc(Cl)cc2)c(C#N)c(Br)c1C(F)(F)F
inactive: [1] | [3] | [5] | [6]
active: [2] 2.73 µM | [4] 1.37 µM

CCN
inactive: [1] | [2] | [3] | [4] | [5] | [6]

CC(C)(C)C(O)C(Oc1ccc(-c2ccccc2)cc1)n1cncn1 (stereo unspecified)
inactive: [1] | [3] | [5] | [6]
active: [2] 61.1 µM | [4] 19.3 µM

CC(=O)c1ccc(-c2ccccc2)cc1
inactive: [1] | [2] | [3] | [5] | [6]
active: [4] 48.6 µM

Oc1ccc(C(c2ccc(O)cc2)(C(F)(F)F)C(F)(F)F)cc1
active: [2] 60.8 µM and 68.6 µM | [4] 24.2 µM and 27.3 µM
inactive: [1] | [3] | [5] | [6]

ClC(Cl)=C(Cl)Cl
inactive: [1] | [2] | [3] | [4] | [5] | [6]

BrC(Br)C(Br)(Br)Br
active: [2] 48.9 µM
inactive: [1] | [3] | [4] | [5] | [6]

CCCCN(CCCC)C(=S)[S-].CCCCN(CCCC)C(=S)[S-].[Zn+2]
inactive: [1] | [3] | [5] | [6]
active: [2] 21.7 µM

CN(CCCC(=O)c1cccnc1)N=O
inactive: [1] | [2] | [3] | [4] | [5] | [6]

O=C/C(Cl)=C(/Cl)C(=O)O
active: [2] 38.5 µM and 30.6 µM
inactive: [1] | [3] | [4] | [5] | [6]

Nc1ccc(Sc2ccc(N)cc2)cc1
active: [4] 34.4 µM
inactive: [1] | [2] | [3] | [5] | [6]

Nc1ccc(Cc2ccc(N)c(Cl)c2)cc1Cl
active: [2] 59.1 µM | [4] 52.7 µM
inactive: [1] | [3] | [5] | [6]

COP(N)(=S)OC
inactive: [1] | [2] | [3] | [4] | [6]
active: [5] 63.3 µM

N#Cc1c(-c2ccc(Cl)cc2)[nH]c(C(F)(F)F)c1Br
inactive: [1] | [3] | [5] | [6]
active: [2] 1.54 µM | [4] 2.17 µM

CC(C)(C)c1cc([N+](=O)[O-])cc(C(C)(C)C)c1O
inactive: [1] | [3] | [5] | [6]
active: [2] 7.7 µM | [4] 5.45 µM

C=CCC1=C(C)C(OC(=O)C2C(C=C(C)C)C2(C)C)CC1=O (stereo unspecified)
inactive: [1] | [3] | [5] | [6]
active: [2] 55.3 µM | [4] 10.3 µM

CCOC(=O)c1ccccc1S(=O)(=O)NC(=O)Nc1nc(Cl)cc(OC)n1
inactive: [1] | [2] | [3] | [4] | [5] | [6]

COCC(=O)N(c1c(C)cccc1C)[C@H](C)C(=O)OC
inactive: [1] | [2] | [3] | [4] | [5] | [6]

CCC[CH2][Sn]([CH2]CCC)([CH2]CCC)[O]C(=O)c1ccccc1
active: [1] 3.06 µM | [2] 0.77 µM | [3] 1.93 µM | [4] 0.486 µM
inactive: [5] | [6]

Oc1cc(Cl)c(Cl)c(Cl)c1
active: [2] 65 µM | [4] 29.1 µM
inactive: [1] | [3] | [5] | [6]

Cc1ccc(OP(=O)(Oc2ccccc2)Oc2ccccc2)cc1
active: [4] 13.9 µM | [5] 20.3 µM | [6] 20.3 µM
inactive: [1] | [2] | [3]

O=c1[nH]c2ccccc2n1C1CCN(CCCC(c2ccc(F)cc2)c2ccc(F)cc2)CC1
inactive: [4] | [5] | [6]
active: [1] 61.1 µM | [2] 30.6 µM and 26.6 µM | [3] 30.6 µM

CC(C)N1C(=O)N(c2ccccc2)CSC1=NC(C)(C)C
active: [2] 61.1 µM | [4] 6.11 µM
inactive: [1] | [3] | [5] | [6]

CCCCCCCCCCCCCCCCCCn1cc[n+](C)c1
active: [2] 4.3 µM | [6] 28.1 µM
inactive: [1] | [3] | [4]

Fc1cccc(Cl)c1CCl
inactive: [1] | [2] | [3] | [4] | [5] | [6]

CN(C)c1ccc(N=Nc2ccccc2)cc1
active: [2] 30.7 µM | [4] 7.7 µM
inactive: [1] | [3] | [5] | [6]
